# Bioassay records deposited in PubChem BioAssay by several laboratories.
# Hits are enriched below; roughly 27% of the tested compounds scored in any of these assays.
# CYP2C19 inhib = blockers of cytochrome P450 2C19 activity – biochemical, luminescence, ADME assay, primary screen; CYP2C19 Supersomes, luciferin-H EGE luminescence, 30 min; inhibition, % at 5 µM; actives 21% (n = 96,000);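 active = CYP2C19 inhibition above a set limit at 5 µM in the primary screen, cut at about 50% in these data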
# Target sequence (P33261 whole entry, looked up): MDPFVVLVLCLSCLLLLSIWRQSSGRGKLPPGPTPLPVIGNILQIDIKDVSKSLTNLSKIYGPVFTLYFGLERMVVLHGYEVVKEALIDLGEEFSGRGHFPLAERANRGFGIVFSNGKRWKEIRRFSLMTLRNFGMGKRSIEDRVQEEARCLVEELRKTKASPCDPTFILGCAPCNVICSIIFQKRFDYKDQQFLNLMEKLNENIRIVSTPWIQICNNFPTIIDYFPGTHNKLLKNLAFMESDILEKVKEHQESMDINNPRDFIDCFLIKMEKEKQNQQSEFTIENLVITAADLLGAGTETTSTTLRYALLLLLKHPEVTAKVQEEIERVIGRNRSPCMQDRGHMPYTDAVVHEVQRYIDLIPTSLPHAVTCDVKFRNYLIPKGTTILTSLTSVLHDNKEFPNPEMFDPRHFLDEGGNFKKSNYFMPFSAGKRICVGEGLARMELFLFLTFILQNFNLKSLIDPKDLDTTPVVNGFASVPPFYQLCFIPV
# CYP2C9 inhib = blockers of cytochrome P450 2C9 activity – biochemical, luminescence, ADME assay, primary screen; P11712; CYP2C9 Supersomes, luciferin-H conversion; inhibition, % at 5 µM; actives 20% (n = 96,000); AID 777, 2007;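 active = blocking of liver enzyme CYP2C9 beyond about 50% at 5 µM, limit read from the data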
# CYP2C19 activ = human CYP2C19 activators, primary screen, biochemical, luminescence; Cytochrome P450 2C19 (Homo sapiens), P33261; activation factor at 5 µM; recombinant CYP2C19, luciferin-H EGE luminescence; active compounds read high; 0 = fully inhibited enzyme, 1 = untreated enzyme; AID 1025, 2008; 96,000 tested, under 10 active;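 active = activation factor of at least 2 at 5 µM in the primary screen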
# Cav32 inh = Cav3.2 calcium influx blockers – cell-based, Fluo-4 calcium fluorescence, FDSS, MLSMR library, primary screen. B-score at 10 µM. Cav3.2-expressing cells; active compounds read low. AID 449739, 2010. actives 4% (n = 100,000);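 active = single-dose well whose peak fluorescence ratio is a statistical outlier from its plate by either plate-standardised score or position-corrected B-score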
# CYP2C9 act = human CYP2C9 activators, primary screen, biochemical, luminescence; actives 1.4% (n = 96,000); Cytochrome P450 2C9 (Homo sapiens), P11712; activation factor at 5 µM; recombinant CYP2C9, luciferin-H conversion; active compounds read high; factor 1 = untreated enzyme, 0 = blocked;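 active = activation factor of 2 or more for CYP2C9 at a 5 µM dose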
# A number is an active result; - = inactive; . = not tested or not shown.
SMILES,CYP2C19 inhib,CYP2C9 inhib,CYP2C19 activ,Cav32 inh,CYP2C9 act
CCCCSC1=C(C#N)C(c2ccccc2C)C(C(=O)OCC)C(=O)N1 (stereo not drawn),60.9,66.4,-,-,-
O=C(Nc1ncnc2sc3c(c12)CCC3)c1ccco1,-,-,-,-,2.4
O=C(CCCc1cccs1)N1CCN(S(=O)(=O)c2ccccc2Br)CC1,-,68.9,-,.,-
CCOC(=O)c1c(C)oc2c1c(C=NC1CCS(=O)(=O)C1)c(O)c1ccccc12 (stereo not drawn),-,-,-,.,-
COC(=O)c1ccccc1Sc1c(/C=N/OC(=O)c2ccccc2)c(C(F)(F)F)nn1C,-,91,-,-,-
NC1=NC(c2ccccc2Cl)n2c(nc3ccccc32)N1 (stereo not drawn),-,-,-,-,-
Brc1ccc(-c2nnc3n2C2(CCCC2)Cc2ccccc2-3)o1,.,.,.,-,.
CC1(C)Cc2cccc(OCC(=O)Nc3cccnc3)c2O1,-,-,-,-,-
CCn1nnnc1SCC(=O)Nc1cc(OC)cc(OC)c1,-,-,-,-,-
CSC(=NC#N)N1CCN(c2ccc(Cl)cc2)CC1,85.5,-,-,-,-
COc1c(Cl)cc(Cl)cc1/C=N/n1cnnc1,-,-,-,-,-
CCOc1ccc(CCNS(=O)(=O)c2cccc3nsnc23)cc1OCC,86,57,-,.,-
O=C(Nc1nccs1)c1nc(-c2ccccc2)n(-c2ccccc2)n1,-,-,-,-,-
c1ccc(Cc2nnc3sc(-c4ccco4)nn23)cc1,90.9,-,-,-,-
CCC(=O)Nc1cc(Cl)ccc1N1CCN(C(=O)CC)CC1,-,-,-,-,-
N#CCC(=O)Nc1ncn(Cc2ccccc2Cl)n1,-,-,-,-,-
CCOC(=O)C1CCN(C(=S)Nc2cccc(C)c2)CC1,95.7,-,-,-,-
N#C/C(=C\c1ccc(Cl)cc1)c1nc2ncccc2[nH]1,-,61,-,.,-
COc1ccc(Nc2nnc(C)c(=O)[nH]2)cc1,-,-,-,-,-
Cc1nc2ncnn2c(C)c1CCC(=O)NCc1ccccc1,-,-,-,-,-
O=C(c1cc2nc(-c3cccs3)cc(C(F)(F)F)n2n1)N1CCCc2ccccc21,-,-,-,-4.81,-
CCn1c(CNc2ccc(Cl)cc2)nnc1SCc1ccc(Cl)cc1,.,.,.,-3.5,.
CC(=O)N1CCc2cc(NS(=O)(=O)c3cccs3)ccc21,62,89,-,-,-
C/C(=C/Cc1c(O)cc2oc(C)cc(=O)c2c1O)COC1OC(CO)C(O)C(O)C1O (stereo not drawn),.,.,.,-,.
COc1ccc(S(=O)(=O)Cc2ccc(C(=O)NCc3cccnc3)o2)cc1,90.0,57.9,-,-,-
SMILES,CYP2C19 inhib,CYP2C9 inhib,CYP2C19 activ,Cav32 inh,CYP2C9 act
COc1ccc(C(=O)NCCNC(=O)c2cc(OCC(F)(F)F)ccc2OCC(F)(F)F)cc1,-,-,-,-,-
Cc1nnc(SCC(=O)Nc2ccccc2NC(=O)CSc2nnc(C)s2)s1,-,-,-,-,-
CCCCSc1nc(SCC(=O)NCc2ccco2)c2c3c(sc2n1)COC(C)(CC)C3 (stereo not drawn),-,51,-,-5.5,-
O=C(Nc1cccc2ncccc12)c1cccnc1,-,-,-,-,-
CC(C)C(=O)NS(=O)(=O)c1ccc(N)cc1,-,-,-,-,-
CC(=O)OC(C(=O)NC1CCCCC1)c1cccc(C)c1 (stereo not drawn),-,-,-,-,-
Cc1cc(C)n2ncc(C(=O)Nc3ccc4c(c3)OCO4)c2n1,-,74,-,-,-
CCC1=NN(C(=O)Cc2ccc(OC)cc2)C(O)(C(F)(F)F)C1 (stereo not drawn),53,-,-,-,-
Cc1c(NC(=O)/C(C#N)=C/C2CC=CCC2)c(=O)n(-c2ccccc2)n1C (stereo not drawn),-,-,-,.,-
Cc1ccc(N/C=C/C(=O)c2sc(-c3ccccc3)nc2C)cc1,-,-,-,-,-
CCOC(=O)c1c(-c2ccccc2)csc1NC(=O)c1ccc(N2C(=O)CCC2=O)cc1,-,50,-,-,-
CC(=O)N(C)C1(c2nnnn2CCOC(=O)Nc2ccc(Cl)cc2)CCCCC1,93,-,-,-,-
Cc1c(Cl)cccc1-n1c(SCC(=O)N(C)Cc2ccccc2)nnc1-c1ccncc1,90,83,-,-,-
CCOC(=O)c1cnn(-c2ccccc2)c1-n1cccc1C(=O)C(=O)Nc1ccc(F)cc1,-,74.8,-,-4.25,-
O=C1/C(=C/c2ccccc2)CSc2sccc21,54.8,-,-,-,-
COc1cc(C(=O)NCc2cn3cccc(C)c3n2)cc(OC)c1OC,-,-,-,-,-
Clc1ccc(-c2nnc3n2CCCC3)cc1Cl,-,-,-,-,-
Cc1nc2ccc(NC(=O)c3ccc(Cl)c(NC(=O)c4cccs4)c3)cc2s1,-,54,-,-,-
O=C(c1cc2ccccc2o1)N1CCN=C1SCc1cccnc1,-,52,-,-,-
COc1ccc(OCc2n[nH]c(=S)o2)cc1,-,89,-,-,-
CCCCCCOC(=O)Sc1nc2ccccc2o1,52,65,-,-,-
O=C(NCc1ccc(C(F)(F)F)cc1)C1CC(c2c(Cl)cccc2Cl)=NO1 (stereo not drawn),64,-,-,-,-
Cc1cc(C)n2cc(CSc3nnnn3-c3ccc(Cl)cc3)nc2n1,-,-,-,-,2.2
Cn1c(C(=O)OC(C(=O)NC2CCCC2)c2cccnc2)cc2sccc21 (stereo not drawn),.,.,.,-,.
Clc1ccc(N2CCN(c3cnc4ccccc4n3)CC2)cc1,-,-,-,-,-
SMILES,CYP2C19 inhib,CYP2C9 inhib,CYP2C19 activ,Cav32 inh,CYP2C9 act
CCOC(=O)c1sc2ncn(C(CC)C(=O)OCC)c(=O)c2c1C (stereo not drawn),60,83,-,-,-
O=C(CN1C(=O)C2CC=CCC2C1=O)Nc1ccc(S(=O)(=O)NC2=NCCCCC2)cc1 (stereo not drawn),-,-,-,-,-
COc1cccc2c(=O)n(CC(=O)N3CCCCC3)ccc12,-,-,-,-,-
CCOC(=O)c1[nH]c(C)c(/C(O)=C2\C(=O)C(=O)N(CCCN(C)C)C2c2cccnc2)c1C (stereo not drawn),-,-,-,-,-
COc1cc2[nH]c(=O)n(CCCCCC(=O)N3CCN(c4ccccc4)CC3)c(=O)c2cc1OC,79,70,-,-,-
O=C(NCCc1ccncc1)Nc1ccccc1Cl,89,82,-,-,-
Cc1c(C#N)c2ccccc2n1CC(=O)NC(C)c1ccccc1 (stereo not drawn),87.3,58.8,-,-,-
Cc1ccc(CNC(=O)CN2C(=O)COc3ccc(C)cc32)cc1,68.7,-,-,-,-
COc1ccc(NS(=O)(=O)c2ccc(Br)s2)cc1OC,99.4,86.7,-,-,-
